# Measurements: PubChem BioAssay
# Values joined by “and” are separate entries in the source; they are usually repeats but may differ in a detail not shown here. Equal entries are not always repeated. Active and inactive are the calls of the source. Rule as the data show it: active = inhibition above about 80%; inactive = the rest.
# Assay: growth inhibition, MDA-MB-436, cell-based, BGB or cisplatin combos, synergistic combos for chromothripsis tumors (AID 1671458);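 also: cells exposed for 96 hours; 0% = vehicle DMSO and 100% = killing by high DMSO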
# Conditions: MDA-MB-436 breast carcinoma growth inhibition, drug combinations; measured here: BGB combination; at 5 µM; stronger effect = higher value
row,SMILES,inhibition
1,Cc1ccc2nc(NCCN)c3ncc(C)n3c2c1,65.6%
2,C[C@]1(c2nc3c(C(N)=O)cccc3[nH]2)CCCN1,-15.2% and -14.8%
3,O=C(O)[C@H](Cc1c[nH]c2ccccc12)N1C(=O)c2ccccc2C1=O,-8.16%
4,CN(C)CCN1C(=O)c2cccc3cc(N)cc(c23)C1=O,10.1%

# Same assay, conditions: MDA-MB-436 breast carcinoma growth inhibition, drug combinations; measured here: cisplatin combination; at 0.5 µM; stronger effect = higher value
row,SMILES,inhibition
1,Cc1ccc2nc(NCCN)c3ncc(C)n3c2c1,6.41%
2,C[C@]1(c2nc3c(C(N)=O)cccc3[nH]2)CCCN1,-9.15% and -22.2%
3,O=C(O)[C@H](Cc1c[nH]c2ccccc12)N1C(=O)c2ccccc2C1=O,-19.2%
4,CN(C)CCN1C(=O)c2cccc3cc(N)cc(c23)C1=O,-20.8%

# Same assay, conditions: MDA-MB-436 breast carcinoma growth inhibition, drug combinations; measured here: cisplatin combination; at 5 µM; stronger effect = higher value
row,SMILES,inhibition
1,Cc1ccc2nc(NCCN)c3ncc(C)n3c2c1,80.2%
2,C[C@]1(c2nc3c(C(N)=O)cccc3[nH]2)CCCN1,7.37% and -17%
3,O=C(O)[C@H](Cc1c[nH]c2ccccc12)N1C(=O)c2ccccc2C1=O,-7.27%
4,CN(C)CCN1C(=O)c2cccc3cc(N)cc(c23)C1=O,21.8%

# Assay: UWB1.289_BRCA1 ovarian cancer growth, cell-based, BGB or cisplatin combinations (AID 1671459)
# Conditions: UWB1.289 BRCA1 ovarian carcinoma, drug combinations, BGB combination, concentration series, at 5 µM, stronger effect = higher value
row,SMILES,inhibition
1,Cc1ccc2nc(NCCN)c3ncc(C)n3c2c1,91.7%
2,C[C@]1(c2nc3c(C(N)=O)cccc3[nH]2)CCCN1,10.2% and -0.186%
3,O=C(O)[C@H](Cc1c[nH]c2ccccc12)N1C(=O)c2ccccc2C1=O,-11.5%
4,CN(C)CCN1C(=O)c2cccc3cc(N)cc(c23)C1=O,38.8%

# Same assay, conditions: UWB1.289 BRCA1 ovarian carcinoma, drug combinations, at 0.5 µM, stronger effect = higher value
row,SMILES,inhibition
1,Cc1ccc2nc(NCCN)c3ncc(C)n3c2c1,1.55% (inactive)
2,C[C@]1(c2nc3c(C(N)=O)cccc3[nH]2)CCCN1,-7.22% (inactive) and -0.79% (inactive)
3,O=C(O)[C@H](Cc1c[nH]c2ccccc12)N1C(=O)c2ccccc2C1=O,-15.7% (inactive)
4,CN(C)CCN1C(=O)c2cccc3cc(N)cc(c23)C1=O,-2.87% (inactive)

# Same assay, conditions: UWB1.289 BRCA1 ovarian carcinoma, drug combinations, cisplatin combination, concentration series, at 5 µM, stronger effect = higher value
row,SMILES,inhibition
1,Cc1ccc2nc(NCCN)c3ncc(C)n3c2c1,76.1%
2,C[C@]1(c2nc3c(C(N)=O)cccc3[nH]2)CCCN1,-4.84% and 4.22%
3,O=C(O)[C@H](Cc1c[nH]c2ccccc12)N1C(=O)c2ccccc2C1=O,-28.9%
4,CN(C)CCN1C(=O)c2cccc3cc(N)cc(c23)C1=O,37.9%

# Assay: drug combination toxicity in non-malignant astrocytes – cell-based, BGB or cisplatin IC20 combos, cytotoxicity control for chromothriptic childhood tumor combination screen (AID 1671460);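 also: cells exposed to compounds for 96 hours before viability readout; 0% = vehicle and 100% = killing control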
# Conditions: Human astrocytes, viability inhibition, drug combinations; at 0.5 µM; stronger effect = higher value
row,SMILES,inhibition
1,Cc1ccc2nc(NCCN)c3ncc(C)n3c2c1,-0.35% (inactive)
2,C[C@]1(c2nc3c(C(N)=O)cccc3[nH]2)CCCN1,9.85% (inactive) and -2.9% (inactive)
3,O=C(O)[C@H](Cc1c[nH]c2ccccc12)N1C(=O)c2ccccc2C1=O,-2.94% (inactive)
4,CN(C)CCN1C(=O)c2cccc3cc(N)cc(c23)C1=O,2.38% (inactive)
